From the supplement of paper PMC11732987, “Enantioselective OTUD7B fragment discovery through chemoproteomics screening and high-throughput optimisation” (Communications Chemistry, 2025)

Legend:
Test in all cases: log2 ratio of Biotin-Ahx-Ub-VS probe labelling (fragment/DMSO); higher = less target engagement (more negative = stronger competition), active = hit call of the paper (q ≤ 0.05, log2 ratio ≤ -1)
Conditions in all cases: compound concentration: 200 uM; treatment time: 3 h
[1] = biological target: T1, USP42 (UniProt Q9H9J4)
T1 sequence (whole entry): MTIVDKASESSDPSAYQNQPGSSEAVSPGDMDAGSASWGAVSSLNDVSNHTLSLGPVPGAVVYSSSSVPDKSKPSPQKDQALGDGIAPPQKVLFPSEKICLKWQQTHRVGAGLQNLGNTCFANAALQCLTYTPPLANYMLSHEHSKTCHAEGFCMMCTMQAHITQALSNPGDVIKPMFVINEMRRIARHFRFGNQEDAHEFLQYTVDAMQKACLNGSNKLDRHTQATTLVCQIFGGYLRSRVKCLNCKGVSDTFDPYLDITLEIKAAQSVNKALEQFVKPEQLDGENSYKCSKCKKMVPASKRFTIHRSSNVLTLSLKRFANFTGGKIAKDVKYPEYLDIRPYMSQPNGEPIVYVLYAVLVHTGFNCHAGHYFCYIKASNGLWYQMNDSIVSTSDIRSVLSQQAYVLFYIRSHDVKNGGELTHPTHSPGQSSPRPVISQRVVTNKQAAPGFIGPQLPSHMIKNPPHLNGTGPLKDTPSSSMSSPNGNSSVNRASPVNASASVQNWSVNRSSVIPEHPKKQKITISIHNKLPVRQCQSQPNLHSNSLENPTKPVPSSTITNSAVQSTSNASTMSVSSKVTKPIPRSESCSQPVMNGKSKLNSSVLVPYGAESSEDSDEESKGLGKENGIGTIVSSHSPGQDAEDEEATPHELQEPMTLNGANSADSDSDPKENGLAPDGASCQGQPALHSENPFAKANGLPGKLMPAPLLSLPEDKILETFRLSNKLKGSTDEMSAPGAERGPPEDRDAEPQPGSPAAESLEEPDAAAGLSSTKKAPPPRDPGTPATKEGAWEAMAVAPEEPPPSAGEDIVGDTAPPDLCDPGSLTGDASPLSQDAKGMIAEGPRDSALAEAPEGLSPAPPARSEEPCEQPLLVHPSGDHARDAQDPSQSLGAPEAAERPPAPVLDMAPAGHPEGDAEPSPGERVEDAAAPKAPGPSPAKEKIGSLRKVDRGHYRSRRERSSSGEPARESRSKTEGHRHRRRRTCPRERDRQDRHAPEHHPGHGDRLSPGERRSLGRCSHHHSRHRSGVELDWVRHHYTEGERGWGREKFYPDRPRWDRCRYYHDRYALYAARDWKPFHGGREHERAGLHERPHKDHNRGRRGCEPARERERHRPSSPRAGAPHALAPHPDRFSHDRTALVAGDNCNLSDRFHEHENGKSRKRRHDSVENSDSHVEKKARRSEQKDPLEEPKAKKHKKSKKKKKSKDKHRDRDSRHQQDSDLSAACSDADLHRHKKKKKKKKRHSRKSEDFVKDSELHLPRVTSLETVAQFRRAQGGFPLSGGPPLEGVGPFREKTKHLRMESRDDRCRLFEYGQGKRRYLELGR
Summary of the method: (§1)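 Fragment (200 µM) or vehicle was incubated for 3 h with triplicate HEK293T lysate samples of 495 µg, which were then treated with Biotin-Ahx-Ub-VS at 0.5 µM final for 1 h. Labelled DUBs were enriched on NeutrAvidin, digested with LysC and trypsin, and analysed by diaPASEF LC-MS/MS. Values are average log2 fragment/vehicle ratios from an unpaired t-test on global-median-normalised Spectronaut label-free quantities, using proteins with ≥2 unique peptides.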

[2] = biological target: USP46 (UniProt P62068)
Summary of the method: as §1

[3] = biological target: T2, USP47 (UniProt Q96K76)
T2 sequence (whole entry): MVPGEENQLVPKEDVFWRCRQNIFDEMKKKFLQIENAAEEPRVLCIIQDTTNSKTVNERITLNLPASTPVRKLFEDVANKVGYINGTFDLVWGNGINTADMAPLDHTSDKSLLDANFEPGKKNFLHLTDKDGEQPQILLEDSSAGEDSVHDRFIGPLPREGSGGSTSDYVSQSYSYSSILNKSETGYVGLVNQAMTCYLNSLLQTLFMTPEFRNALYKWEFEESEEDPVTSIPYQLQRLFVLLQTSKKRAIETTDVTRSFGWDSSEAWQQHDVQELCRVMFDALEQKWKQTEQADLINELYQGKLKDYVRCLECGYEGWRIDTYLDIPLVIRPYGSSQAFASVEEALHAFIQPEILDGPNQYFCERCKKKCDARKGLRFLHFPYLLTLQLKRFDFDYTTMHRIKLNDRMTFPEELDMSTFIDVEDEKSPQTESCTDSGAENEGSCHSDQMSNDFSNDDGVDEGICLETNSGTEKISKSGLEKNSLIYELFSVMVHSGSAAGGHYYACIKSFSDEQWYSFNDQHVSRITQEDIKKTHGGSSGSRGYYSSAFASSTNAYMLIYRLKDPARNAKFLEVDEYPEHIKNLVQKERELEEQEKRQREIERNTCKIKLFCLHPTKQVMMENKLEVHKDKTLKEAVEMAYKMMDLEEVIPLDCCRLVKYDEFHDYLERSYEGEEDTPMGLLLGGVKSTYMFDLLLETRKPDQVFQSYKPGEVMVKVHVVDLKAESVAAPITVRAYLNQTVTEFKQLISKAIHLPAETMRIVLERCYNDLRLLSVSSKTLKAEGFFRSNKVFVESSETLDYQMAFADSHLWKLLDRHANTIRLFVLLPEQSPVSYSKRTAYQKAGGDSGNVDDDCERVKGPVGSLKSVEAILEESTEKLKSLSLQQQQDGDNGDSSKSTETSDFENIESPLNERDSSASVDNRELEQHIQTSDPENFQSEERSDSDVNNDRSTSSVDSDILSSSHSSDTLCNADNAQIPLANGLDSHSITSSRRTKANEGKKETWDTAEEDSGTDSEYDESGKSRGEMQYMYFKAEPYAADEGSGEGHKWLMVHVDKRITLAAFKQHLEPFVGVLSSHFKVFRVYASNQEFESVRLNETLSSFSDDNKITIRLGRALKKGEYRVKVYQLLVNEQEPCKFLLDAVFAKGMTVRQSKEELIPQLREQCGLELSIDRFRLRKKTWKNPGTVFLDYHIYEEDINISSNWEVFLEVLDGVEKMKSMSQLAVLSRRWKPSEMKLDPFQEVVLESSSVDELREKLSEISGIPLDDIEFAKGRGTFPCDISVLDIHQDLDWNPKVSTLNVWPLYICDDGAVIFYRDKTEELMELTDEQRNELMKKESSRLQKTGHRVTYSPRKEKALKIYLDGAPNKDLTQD
Summary of the method: as §1

[4] = biological target: T3, USP48 (UniProt Q86UV5)
T3 sequence (whole entry): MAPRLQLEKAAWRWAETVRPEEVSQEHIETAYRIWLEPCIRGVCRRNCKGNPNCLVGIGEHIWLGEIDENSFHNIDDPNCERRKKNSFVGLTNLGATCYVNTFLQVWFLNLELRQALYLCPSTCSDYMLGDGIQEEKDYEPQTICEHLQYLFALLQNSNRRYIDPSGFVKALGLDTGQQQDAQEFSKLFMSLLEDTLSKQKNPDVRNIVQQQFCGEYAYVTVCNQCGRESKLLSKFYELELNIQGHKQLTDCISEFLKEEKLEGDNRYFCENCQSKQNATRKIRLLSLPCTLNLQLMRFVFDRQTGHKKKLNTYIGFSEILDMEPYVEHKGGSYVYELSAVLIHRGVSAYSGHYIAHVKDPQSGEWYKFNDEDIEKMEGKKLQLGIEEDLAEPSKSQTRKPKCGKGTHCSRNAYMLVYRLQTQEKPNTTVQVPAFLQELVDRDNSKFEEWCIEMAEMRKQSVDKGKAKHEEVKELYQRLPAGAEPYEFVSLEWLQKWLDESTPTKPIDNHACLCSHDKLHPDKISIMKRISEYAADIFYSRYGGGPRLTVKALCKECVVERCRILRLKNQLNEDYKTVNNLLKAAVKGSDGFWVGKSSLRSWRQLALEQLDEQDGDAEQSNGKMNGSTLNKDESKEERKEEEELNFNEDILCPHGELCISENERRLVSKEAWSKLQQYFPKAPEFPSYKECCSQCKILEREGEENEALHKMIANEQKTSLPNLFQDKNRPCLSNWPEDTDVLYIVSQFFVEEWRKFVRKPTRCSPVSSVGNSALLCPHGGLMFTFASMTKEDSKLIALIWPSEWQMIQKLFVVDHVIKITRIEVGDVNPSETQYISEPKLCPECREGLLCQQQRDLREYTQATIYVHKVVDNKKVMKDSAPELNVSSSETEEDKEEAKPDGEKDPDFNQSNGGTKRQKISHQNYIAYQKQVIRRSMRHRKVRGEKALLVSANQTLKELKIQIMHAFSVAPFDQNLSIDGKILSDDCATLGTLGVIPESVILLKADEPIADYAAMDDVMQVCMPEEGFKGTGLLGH
Summary of the method: as §1

[5] = biological target: T4, USP5 (UniProt P45974)
T4 sequence (whole entry): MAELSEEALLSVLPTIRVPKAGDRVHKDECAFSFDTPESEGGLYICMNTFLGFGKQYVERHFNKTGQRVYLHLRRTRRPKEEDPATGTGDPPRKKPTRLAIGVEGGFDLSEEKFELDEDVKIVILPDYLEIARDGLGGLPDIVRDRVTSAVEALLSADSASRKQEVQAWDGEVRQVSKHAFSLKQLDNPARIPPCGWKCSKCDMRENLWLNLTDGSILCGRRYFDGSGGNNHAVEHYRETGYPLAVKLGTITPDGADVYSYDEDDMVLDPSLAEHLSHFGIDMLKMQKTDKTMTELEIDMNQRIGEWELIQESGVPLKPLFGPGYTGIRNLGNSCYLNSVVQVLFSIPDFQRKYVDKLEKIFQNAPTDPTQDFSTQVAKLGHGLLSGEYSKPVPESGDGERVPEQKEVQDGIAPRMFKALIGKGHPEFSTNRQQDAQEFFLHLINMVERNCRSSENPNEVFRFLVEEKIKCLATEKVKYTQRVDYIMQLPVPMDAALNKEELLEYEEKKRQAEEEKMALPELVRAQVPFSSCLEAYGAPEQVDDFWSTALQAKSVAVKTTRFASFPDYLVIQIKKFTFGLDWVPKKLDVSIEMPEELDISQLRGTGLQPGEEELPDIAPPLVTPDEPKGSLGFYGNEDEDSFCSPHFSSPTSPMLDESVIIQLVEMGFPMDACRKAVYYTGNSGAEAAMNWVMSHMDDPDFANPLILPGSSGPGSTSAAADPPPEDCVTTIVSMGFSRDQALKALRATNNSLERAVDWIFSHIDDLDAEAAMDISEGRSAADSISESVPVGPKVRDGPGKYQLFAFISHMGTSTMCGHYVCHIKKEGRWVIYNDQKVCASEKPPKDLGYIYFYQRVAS
Summary of the method: as §1

[6] = biological target: USP54 (UniProt Q70EL1)
Summary of the method: as §1

[7] = biological target: USP7 (UniProt Q93009)
Summary of the method: as §1

[8] = biological target: T5, USP8 (UniProt P40818)
T5 sequence (whole entry): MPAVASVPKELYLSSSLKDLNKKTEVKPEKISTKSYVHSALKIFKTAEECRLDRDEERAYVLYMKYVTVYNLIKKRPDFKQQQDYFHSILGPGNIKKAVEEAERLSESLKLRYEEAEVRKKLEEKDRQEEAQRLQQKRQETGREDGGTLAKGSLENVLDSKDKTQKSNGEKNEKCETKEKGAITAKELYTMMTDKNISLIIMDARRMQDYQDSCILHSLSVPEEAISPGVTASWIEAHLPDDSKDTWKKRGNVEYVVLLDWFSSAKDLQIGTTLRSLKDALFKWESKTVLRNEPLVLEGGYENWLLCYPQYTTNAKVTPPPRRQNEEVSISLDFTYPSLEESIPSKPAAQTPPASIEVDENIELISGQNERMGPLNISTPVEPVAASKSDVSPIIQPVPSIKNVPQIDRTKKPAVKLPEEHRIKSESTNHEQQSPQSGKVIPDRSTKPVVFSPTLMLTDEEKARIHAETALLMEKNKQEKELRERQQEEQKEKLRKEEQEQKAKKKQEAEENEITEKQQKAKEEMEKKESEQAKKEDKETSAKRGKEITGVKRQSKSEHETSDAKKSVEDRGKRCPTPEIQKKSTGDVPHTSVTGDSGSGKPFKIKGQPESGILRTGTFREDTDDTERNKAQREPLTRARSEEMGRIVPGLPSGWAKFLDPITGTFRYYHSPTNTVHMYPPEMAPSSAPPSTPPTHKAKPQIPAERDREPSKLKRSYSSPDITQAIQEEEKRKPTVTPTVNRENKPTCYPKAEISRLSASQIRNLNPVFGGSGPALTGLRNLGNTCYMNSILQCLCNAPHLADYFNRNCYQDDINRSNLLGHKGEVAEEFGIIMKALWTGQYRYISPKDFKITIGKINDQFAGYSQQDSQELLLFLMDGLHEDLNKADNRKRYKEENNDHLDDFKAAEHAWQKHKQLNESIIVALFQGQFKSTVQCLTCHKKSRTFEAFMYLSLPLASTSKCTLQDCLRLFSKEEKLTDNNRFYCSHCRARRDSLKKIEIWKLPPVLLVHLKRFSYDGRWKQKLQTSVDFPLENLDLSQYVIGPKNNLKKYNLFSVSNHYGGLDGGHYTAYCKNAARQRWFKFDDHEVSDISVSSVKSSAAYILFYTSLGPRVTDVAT
Summary of the method: as §1

[9] = biological target: USP9X (UniProt Q93008)
Summary of the method: as §1

[10] = biological target: UniProt O00487
Summary of the method: as §1

Measured: log2 ratio of Biotin-Ahx-Ub-VS probe labelling

USP9X, sequence (Q93008 whole entry): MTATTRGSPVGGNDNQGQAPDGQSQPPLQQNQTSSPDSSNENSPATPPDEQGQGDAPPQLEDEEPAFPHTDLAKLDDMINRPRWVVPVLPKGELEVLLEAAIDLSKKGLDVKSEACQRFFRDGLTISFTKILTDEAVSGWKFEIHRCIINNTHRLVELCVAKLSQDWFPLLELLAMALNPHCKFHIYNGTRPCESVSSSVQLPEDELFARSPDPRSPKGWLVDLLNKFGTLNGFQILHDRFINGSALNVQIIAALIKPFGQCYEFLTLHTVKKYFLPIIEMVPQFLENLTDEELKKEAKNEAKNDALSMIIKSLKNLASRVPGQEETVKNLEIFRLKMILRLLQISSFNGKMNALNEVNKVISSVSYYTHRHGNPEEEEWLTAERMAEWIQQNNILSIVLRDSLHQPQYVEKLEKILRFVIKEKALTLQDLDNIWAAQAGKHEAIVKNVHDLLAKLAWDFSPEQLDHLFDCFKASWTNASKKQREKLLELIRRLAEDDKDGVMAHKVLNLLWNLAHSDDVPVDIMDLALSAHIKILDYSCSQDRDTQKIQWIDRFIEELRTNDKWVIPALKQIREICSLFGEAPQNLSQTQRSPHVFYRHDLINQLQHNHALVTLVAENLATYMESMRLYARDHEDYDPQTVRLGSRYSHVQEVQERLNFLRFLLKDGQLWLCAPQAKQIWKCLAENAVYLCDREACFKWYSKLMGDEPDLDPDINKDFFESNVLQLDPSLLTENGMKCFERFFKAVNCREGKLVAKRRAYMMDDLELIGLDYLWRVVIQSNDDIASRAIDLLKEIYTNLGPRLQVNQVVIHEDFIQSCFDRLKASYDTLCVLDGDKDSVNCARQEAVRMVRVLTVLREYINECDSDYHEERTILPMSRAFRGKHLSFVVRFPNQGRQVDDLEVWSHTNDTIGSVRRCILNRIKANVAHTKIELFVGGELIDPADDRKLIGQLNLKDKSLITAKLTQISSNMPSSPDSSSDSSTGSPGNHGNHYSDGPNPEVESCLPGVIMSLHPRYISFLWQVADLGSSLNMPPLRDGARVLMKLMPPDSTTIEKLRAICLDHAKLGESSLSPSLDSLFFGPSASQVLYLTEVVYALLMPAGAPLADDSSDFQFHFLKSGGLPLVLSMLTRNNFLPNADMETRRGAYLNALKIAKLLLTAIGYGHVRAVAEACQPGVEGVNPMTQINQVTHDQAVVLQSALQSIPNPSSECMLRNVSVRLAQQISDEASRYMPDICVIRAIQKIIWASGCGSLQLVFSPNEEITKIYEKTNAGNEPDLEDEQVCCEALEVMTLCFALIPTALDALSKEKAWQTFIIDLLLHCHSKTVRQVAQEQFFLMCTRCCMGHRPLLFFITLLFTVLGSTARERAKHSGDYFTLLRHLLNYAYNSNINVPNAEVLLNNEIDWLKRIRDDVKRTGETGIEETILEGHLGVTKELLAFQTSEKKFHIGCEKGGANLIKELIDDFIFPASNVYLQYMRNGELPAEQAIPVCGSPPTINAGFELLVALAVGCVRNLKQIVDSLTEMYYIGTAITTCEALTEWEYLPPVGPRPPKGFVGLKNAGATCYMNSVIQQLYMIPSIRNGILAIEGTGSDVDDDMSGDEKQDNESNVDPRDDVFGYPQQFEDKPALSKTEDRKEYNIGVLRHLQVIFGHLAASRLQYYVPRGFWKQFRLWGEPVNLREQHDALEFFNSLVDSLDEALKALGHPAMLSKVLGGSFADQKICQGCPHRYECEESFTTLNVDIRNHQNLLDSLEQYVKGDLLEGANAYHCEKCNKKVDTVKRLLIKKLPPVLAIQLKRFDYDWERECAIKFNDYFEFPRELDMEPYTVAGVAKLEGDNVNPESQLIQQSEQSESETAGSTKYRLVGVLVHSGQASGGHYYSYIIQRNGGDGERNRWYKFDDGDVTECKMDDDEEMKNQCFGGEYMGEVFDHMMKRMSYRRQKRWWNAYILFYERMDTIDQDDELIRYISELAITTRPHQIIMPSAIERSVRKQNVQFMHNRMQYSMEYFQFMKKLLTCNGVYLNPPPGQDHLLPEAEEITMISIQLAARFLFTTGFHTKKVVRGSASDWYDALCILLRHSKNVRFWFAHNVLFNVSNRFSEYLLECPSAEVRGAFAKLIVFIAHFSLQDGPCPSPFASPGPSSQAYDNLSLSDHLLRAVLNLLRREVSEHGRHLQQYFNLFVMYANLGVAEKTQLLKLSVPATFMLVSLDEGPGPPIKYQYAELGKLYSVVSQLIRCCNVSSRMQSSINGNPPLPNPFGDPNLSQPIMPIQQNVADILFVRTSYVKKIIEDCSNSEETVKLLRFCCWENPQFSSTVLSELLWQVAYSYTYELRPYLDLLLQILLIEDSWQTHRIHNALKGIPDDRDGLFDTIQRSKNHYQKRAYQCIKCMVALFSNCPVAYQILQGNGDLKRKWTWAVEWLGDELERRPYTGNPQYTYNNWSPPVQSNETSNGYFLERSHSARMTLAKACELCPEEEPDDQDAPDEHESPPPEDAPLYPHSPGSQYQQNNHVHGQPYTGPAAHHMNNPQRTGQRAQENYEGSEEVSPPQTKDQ
UniProt O00487, sequence (O00487 whole entry): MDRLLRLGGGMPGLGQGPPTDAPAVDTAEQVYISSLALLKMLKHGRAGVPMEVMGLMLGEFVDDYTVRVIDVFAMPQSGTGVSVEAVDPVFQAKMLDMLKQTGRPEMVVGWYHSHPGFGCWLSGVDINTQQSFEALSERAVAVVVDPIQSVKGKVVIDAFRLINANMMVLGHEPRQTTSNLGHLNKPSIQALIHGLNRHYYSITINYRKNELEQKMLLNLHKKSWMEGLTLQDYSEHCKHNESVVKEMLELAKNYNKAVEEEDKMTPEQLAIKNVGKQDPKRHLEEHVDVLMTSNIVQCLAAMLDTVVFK
USP7, sequence (Q93009 whole entry, looked up): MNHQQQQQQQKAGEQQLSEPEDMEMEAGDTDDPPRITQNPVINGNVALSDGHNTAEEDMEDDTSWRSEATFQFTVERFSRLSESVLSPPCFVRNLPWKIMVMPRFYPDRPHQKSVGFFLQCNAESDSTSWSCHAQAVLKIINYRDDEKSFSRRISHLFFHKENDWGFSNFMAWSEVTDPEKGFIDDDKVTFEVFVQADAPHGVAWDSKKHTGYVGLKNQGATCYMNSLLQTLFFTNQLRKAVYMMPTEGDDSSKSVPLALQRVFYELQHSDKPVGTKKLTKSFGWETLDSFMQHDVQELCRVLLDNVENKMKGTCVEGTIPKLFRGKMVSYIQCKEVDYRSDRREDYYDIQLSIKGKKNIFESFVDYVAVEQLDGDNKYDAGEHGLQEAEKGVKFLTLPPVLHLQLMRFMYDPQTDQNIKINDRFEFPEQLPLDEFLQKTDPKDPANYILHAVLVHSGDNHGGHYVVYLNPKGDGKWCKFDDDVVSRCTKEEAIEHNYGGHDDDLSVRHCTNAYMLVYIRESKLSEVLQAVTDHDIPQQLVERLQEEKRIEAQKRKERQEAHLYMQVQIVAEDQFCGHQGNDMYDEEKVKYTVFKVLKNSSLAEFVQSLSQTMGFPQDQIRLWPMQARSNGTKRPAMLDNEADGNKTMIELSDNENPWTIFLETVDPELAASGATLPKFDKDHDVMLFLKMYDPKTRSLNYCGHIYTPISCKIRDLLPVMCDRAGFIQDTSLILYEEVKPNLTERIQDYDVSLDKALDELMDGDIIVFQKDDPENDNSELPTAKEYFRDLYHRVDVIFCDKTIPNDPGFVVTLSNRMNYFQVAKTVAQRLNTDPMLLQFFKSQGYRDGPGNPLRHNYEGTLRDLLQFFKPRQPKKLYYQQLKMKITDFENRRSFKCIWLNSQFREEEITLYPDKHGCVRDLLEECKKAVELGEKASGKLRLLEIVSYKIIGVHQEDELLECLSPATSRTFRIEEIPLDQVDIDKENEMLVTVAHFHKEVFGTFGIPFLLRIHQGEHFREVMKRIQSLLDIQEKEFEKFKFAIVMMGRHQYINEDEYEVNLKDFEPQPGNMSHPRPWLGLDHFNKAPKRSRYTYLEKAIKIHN
USP46, sequence (P62068 whole entry): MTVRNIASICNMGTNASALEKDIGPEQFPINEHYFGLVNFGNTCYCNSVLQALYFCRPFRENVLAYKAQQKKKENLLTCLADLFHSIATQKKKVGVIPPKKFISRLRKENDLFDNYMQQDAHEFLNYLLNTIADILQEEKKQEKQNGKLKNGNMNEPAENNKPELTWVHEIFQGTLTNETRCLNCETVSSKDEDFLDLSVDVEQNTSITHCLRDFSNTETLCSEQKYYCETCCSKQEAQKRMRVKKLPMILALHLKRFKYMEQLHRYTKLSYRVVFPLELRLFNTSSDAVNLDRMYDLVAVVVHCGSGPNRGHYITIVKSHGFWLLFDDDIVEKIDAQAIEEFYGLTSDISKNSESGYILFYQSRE

O=C(CCl)N1CCC(C(=O)N2CCCC2)CC1
inactive: [1] -0.161 | [2] 0.0393 | [3] -0.0567 | [4] 0.126 | [5] -0.266 | [6] -0.159 | [7] -0.543 | [8] -0.0342 | [9] -0.0236 | [10] -0.108
